# This is a sample that favours compounds with a hit; in the whole collection about 3.2% have one here.
# ALOX15 inhib: 15-hLO (ALOX15) enzyme inhibition; Potency, µM (top dose mostly 57.1 µM), for inactives: at the highest dose activity change, negative = inhibition, hits mostly inhibitors; AID 887; P16050; purified 15hLO-1, xylenol orange hydroperoxide absorbance; actives 1.4% (n = 74,000); further: on the % scale 0 is the no-effect control and ±100 the full control effect; nearly all actives have a fitted effect of over 55% in size
#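 Hydroperoxide formed from arachidonic acid (50 uM) by purified human 15hLO-1 (40 nM) oxidizes ferrous iron, and the ferric-xylenol orange complex is read at 573 versus 405 nm. Compounds were preincubated 15 min; reaction ran 6 min at room temperature.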
# Tau fil binding: binds recombinant human tau filaments; recombinant tau filaments, thioflavin S fluorescence, 15 h; filaments grown with octadecylsulfate alongside compound; P10636; Potency, µM (titrated, usually from 57.1 µM), without a hit: at the highest dose activity change, negative = inhibition; actives 2% (n = 71,000);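 further: on the % scale 0 is the no-effect control and ±100 the full control effect; actives lower thioflavin S fluorescence by blocking filaments or displacing dye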
#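 Tau 2 uM in ThS buffer dispensed; compound added; 60 uM ODS added (finals 1 uM tau, 30 uM ODS); 15 h 37 C; fluor ex450/em510.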
# USP2a inhib: USP2a (human) protease inhibition | O75604 | USP2a enzymatic assay, qHTS inhibition | Potency, µM (titrated, usually from 38.3 µM), inactives show at the highest dose activity change, negative = inhibition, most hits filed as inhibitors | actives 0.1% (n = 60,000) | AID 927; further: nearly all actives have a fitted effect of over 60% in size
# Target sequence (O75604 whole entry, looked up): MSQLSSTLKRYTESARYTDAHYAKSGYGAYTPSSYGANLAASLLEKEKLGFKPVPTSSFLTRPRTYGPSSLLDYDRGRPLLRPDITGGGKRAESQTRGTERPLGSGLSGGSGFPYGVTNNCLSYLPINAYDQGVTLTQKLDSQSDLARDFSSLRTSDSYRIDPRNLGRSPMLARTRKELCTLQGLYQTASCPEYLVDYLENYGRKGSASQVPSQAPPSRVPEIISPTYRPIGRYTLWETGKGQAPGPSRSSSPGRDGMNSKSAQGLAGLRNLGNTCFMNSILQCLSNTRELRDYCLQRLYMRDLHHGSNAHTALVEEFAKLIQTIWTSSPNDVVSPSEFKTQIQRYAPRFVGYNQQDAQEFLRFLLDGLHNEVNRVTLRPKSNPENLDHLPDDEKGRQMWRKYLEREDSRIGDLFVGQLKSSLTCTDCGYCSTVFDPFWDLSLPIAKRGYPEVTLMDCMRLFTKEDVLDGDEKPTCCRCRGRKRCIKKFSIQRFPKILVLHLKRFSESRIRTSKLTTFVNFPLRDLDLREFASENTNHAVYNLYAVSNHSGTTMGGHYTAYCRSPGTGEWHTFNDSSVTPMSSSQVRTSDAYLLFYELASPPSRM
#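 20 nM USP2 core + cpd, 30 min RT; add 20 nM Ub-PLA2/20 uM NBD C6-HPC; read Ex460/Em535 at 0 h and 2.5 h. Normalized to NEM; qHTS curve fit/classification.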
# Hsp90 Hop PPI: changes Hsp90-Hop TPR2A binding signal, up or down. AlphaScreen TPR2A-His6 binding biotin-Hsp90 C-terminal peptide. Potency, µM (top dose mostly 57 µM), without a hit: at the highest dose activity change, negative = inhibition. actives 0.44% (n = 71,000); active means well fitted curve in either direction with a large enough effect; inconclusive means small, poorly fitted or top-dose-only effect, or another doubt; further: on the % scale 0 is the no-effect control and ±100 the full control effect
# * hit, by the source's call; i = inactive; ? = inconclusive; . = no result shown; ! = a repeat was not active; [ ] = remark or other dose. Unless noted, the call rests on the fitted dose curve; in most records, active means well fitted curve in the direction sought with a large enough effect; inconclusive means small, poorly fitted or top-dose-only effect, or another doubt; inactive means no such curve, though single readings can be large; an effect the other way counts as inactive or inconclusive. Potency means the concentration at half of the fitted maximal effect.
SMILES,ALOX15 inhib,Tau fil binding,USP2a inhib,Hsp90 Hop PPI
O=C(NCc1ccco1)c1cc2ccccc2o1,20µM*,8%,48%,-15%
Nc1ccccc1C#Cc1ccccc1,.,?,.,2%
Fc1ccc(Nc2ccnc(-c3ccc4c(c3)OCO4)n2)cc1,?,33%,140%,3%
COc1cc([C@H](O)C(=O)O)ccc1O,13%,-1%,0%,-1%
CCOC(=O)c1sc2nc(-c3ccco3)c3c(c2c1N)CC(C)(C)OC3,16µM*,13µM*,26%,-2%
O=C(c1ccccc1)c1ccc(N2CCOCC2)c(F)c1,32µM*,-22%,-7%,3%
CCCCCCOC(=O)C(C#N)c1nc2ccccc2nc1N1CCOCC1 (configuration not stated),-15%,2.5µM*,12%,-6%
O=C(NC1CCCC1)c1ccc2nc(-c3ccco3)c(-c3ccco3)nc2c1,10µM*,-19%,33%,-24%
Cc1ccc(N=Nc2c(O)c(S(=O)(=O)O)cc3cc(S(=O)(=O)O)ccc23)c(C)c1,6%[11.4 µM],-9%[11.4 µM],.,-24%[11 µM]
COc1ccc(N=c2oc3c(OC)cccc3cc2C(=O)NCc2ccco2)c(OC)c1,-9%,1.3µM*,98%,-7%
N#Cc1nc(COc2ccccc2)oc1N1CCOCC1,-3%,8%,-7%,-11%
NS(=O)(=O)O,-12%,12%,.,?
COc1cc([C@@H]2c3cc4c(cc3[C@@H](O[C@@H]3O[C@H]5CO[C@@H](C)O[C@@H]5[C@@H](O)[C@H]3O)[C@@H]3COC(=O)[C@@H]23)OCO4)cc(OC)c1O,-30%[25.6 µM],-65%,.,0%
CC1=CC(C)(C)N2C(=O)C3(C(C#N)=C(N)Oc4cc(O)ccc43)c3cccc1c32 (configuration not stated),-21%,4µM*,6%,-9%
COc1ccc(Oc2ncc3nc(C)c(=O)n(Cc4ccc(F)cc4)c3n2)cc1,-10%,-23%,158%,-2%
c1ccc(Cn2c(-c3ccco3)nc3nc4ccccc4nc32)cc1,-18%,7.9µM*,40%,8%
CC(=O)OC1CC(O)C(C)(C)C2CC(OC(C)=O)[C@]3(C)C(CC[C@@]4(C)C(c5ccoc5)OC(=O)C5OC534)[C@]12C (some centres not stated),0%,.,45%,.
O=c1c2ccccc2c2ccccc2c(=O)n1Cc1ccco1,-10%,-5%,13%,-1%
Cc1ccc(C(=O)CSC2=C(C#N)C(c3ccco3)C3=C(CC(C)(C)CC3=O)N2)cc1 (configuration not stated),-10%,-14%,0%,-5%
FC(F)C(F)(F)C1=CC(c2ccccc2)=NCCN1,10%,13µM*,-5%,-1%
CC(C)NC(=O)N1CC2(CCN(C(=O)c3cccn3C)CC2)C1,-12%,2%,-12%,-6%
CCOC(=O)N/N=C1/C[C@@H](O)[C@@H](O)[C@@H]2[C@@H]3C(=O)N(c4cccc(Oc5ccccc5)c4)C(=O)[C@H]3CC[C@H]12,7%[11.4 µM],.,.,.
COc1ccc(/C=C/C(=O)c2ccc(O)cc2O)cc1,20µM*,.,6%,.
Cn1nnnc1SCc1ccc(C(=O)Nc2nccs2)cc1,?,2.5µM*,27%,-1%
O=c1c2ccccc2nc(-c2ccco2)n1Cc1ccccc1,-6%,1%,9%,-4%
SMILES,ALOX15 inhib,Tau fil binding,USP2a inhib,Hsp90 Hop PPI
COc1ccc(NC2=NC3(CCCCC3)N=C(N)N2)cc1,25µM*,15%,2%,-12%
N#CC1=C2SCN(Cc3ccco3)CN2C(=O)CC1c1cccc2ccccc12 (configuration not stated),7.9µM*,?,45%,-4%
N=c1c2c(-c3ccccc3)c(-c3ccccc3)n(Cc3ccco3)c2ncn1Cc1ccco1,25µM*,i,12%,?
COc1ncc2nc(-c3ccccc3)c(=O)n(-c3ccccc3)c2n1,-5%,-1%,27%,0%
NC(N)=NCCCCN=C(N)N,?,32µM*!,-8%,?
N#C/C(=C\c1ccc(O)c(O)c1)S(=O)(=O)c1ccccc1,4µM*,-1%,-12%,-21%
Cc1ccc(S(=O)(=O)c2c(N)n(/N=C/c3ccco3)c3nc4ccccc4nc23)cc1C,?,16µM*,44%,-5%
O=C(NCc1ccccn1)c1ccc(CS(=O)(=O)Cc2ccc(Cl)cc2)o1,8%,2%,11%,-14%
CCOC(=O)c1cc(-c2ccccc2)sc1N,?,25µM*,15%,-16%
CCOC(=O)C1=C(C)NC(C)=C(C(=O)OCC)C1,10µM*,-4%,9%,2%
CN1CCN(c2ncc3nc(-c4cc(F)cc(F)c4)c(=O)n(C)c3n2)CC1,6%,-17%,43%,2%
c1ccc2c[n+](CCCC[n+]3ccc4ccccc4c3)ccc2c1,3%[11.4 µM],3.2µM*,.,-3%[11 µM]
CCCCN(CC)CCNS(=O)(=O)c1cccc2cccnc12,?,-30%,.,-5%
COc1ccc(Nc2ccnc3ccccc23)cc1,-3%,7.9µM*,18%,-2%
O=c1c(-c2ccc(F)cc2)nc2cncnc2n1Cc1ccccc1,-10%,-14%,17%,-13%
NC(=O)c1sc2nc3c(c(-c4ccco4)c2c1N)CCC3,-23%,16µM*,?,-6%
O=C1CC(/C=C/c2ccco2)=Nc2ccccc2N1,5µM*,260%,0%,?
CC1=c2c(oc3cc(O)c(Nc4c(C)cc(O)cc4O)c(C)c23)=CC(=O)C1=Nc1c(C)cc(O)cc1O,?,1.6µM*,.,?
CCc1ccc2[nH]c(=O)c(CN(Cc3ccccc3OC)Cc3nnnn3Cc3ccco3)cc2c1,?,73%,27%,-12%
Cc1ccc(C(=O)c2cn[nH]c2-c2cc(Cl)ccc2O)cc1,20µM*,-13%,34%,-3%
COCCn1c(=O)c(C)nc2cnc(N3CCN(C)CC3)nc21,-7%,9%,-15%,-3%
O=C(c1ccncc1)N1CCC2(CCCN(c3ncccn3)C2)CC1,4%,17%,8%,-4%
Cc1cc(N2CCCCC2)n2ncc(-c3ccc(Cl)cc3)c2n1,-2%,-10%,-7%,25µM*
c1coc(-c2nc3nc4ccccc4nc3n2CC2CCCO2)c1 (configuration not stated),?,-7%,34%,-17%
CC(C)=CCc1c(O)cc(O)c2c1O[C@H](c1ccccc1)CC2=O,2%[25.6 µM],40µM*,.,2%
SMILES,ALOX15 inhib,Tau fil binding,USP2a inhib,Hsp90 Hop PPI
CN1CSC2=C(C#N)C(c3cccc(OCc4ccccc4)c3)CC(=O)N2C1 (configuration not stated),5µM*,-16%,.,-4%[2.3 µM]
FC(F)(F)c1cnc2c(c1)Nc1ccccc1S2,-3%,0%,-7%,0%
C[C@@]12CCC(=O)C=C1CC[C@@H]1[C@@H]2[C@H](O)C[C@]2(C)[C@@H]1CC[C@]2(O)C(=O)COC(=O)CCC(=O)O,6%,-8%,-2%,-7%
N=c1c(S(=O)(=O)c2ccccc2)cc2c(=O)n3ccccc3nc2n1Cc1ccco1,-19%,465%,20%,-3%
CCOC(=O)N1CCC(n2c(SCC(=O)NCCC3=CCCCC3)nc3ccccc3c2=O)CC1,16µM*,-8%,7%,-1%
CCCCCCCCO,0%,1%,.,0%
CC(C)Cn1c2nc3ccccc3nc2c2c(=O)n(CCN3CCOCC3)cnc21,?,25µM*,38%,-5%
CCCC(=O)OC(=O)CCC,3%,-10%,.,0%
CCCn1c(-c2ccc(F)cc2)nc2c(NCCN3CCCCC3)nc(C)nc21,5%,12%,.,-1%
CN(C)c1ccc(-c2cncnc2Nc2ccc(F)cc2)cc1,2.5µM*,-10%,39%,-17%

# Screens as filed in PubChem.
